Source: PubChem BioAssay (National Center for Advancing Translational Sciences (NCATS))
BAZ2B inh = qHTS Assay for Inhibitors of BAZ2B; AlphaScreen BAZ2B-H3K14Ac peptide displacement; Potency, µM (titrated, usually from 114 µM), inactives show at the highest dose activity change, negative = inhibition, hits mostly inhibitors; 360,000 tested, 4.4% active; AID 504333, 2011; note: % is set by controls: 0 for no effect and ±100 for the full control effect; nearly all actives have a fitted effect of over 60% in size
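BAZ2B (50 nM) with biotin-H3(5-23)K14Ac peptide (50 nM) in PBS pH 7.4, 0.01% Tween-20, preformed 30 min, then compound 30 min at room temperature; top concentration 110uM. AlphaScreen streptavidin donor/nickel chelate acceptor beads (10 ug/mL final), 20 min dark, signal read.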
HP1b chromo inh = HTS for Inhibitors of HP1-beta Chromodomain Interactions with Methylated Histone Tails; Chromobox protein homolog 1 (Homo sapiens), P83916; AlphaScreen HP1-beta / biotin-H3K9me3 peptide binding; Potency, µM (top dose mostly 114 µM), for the others: at the highest dose activity change, negative = inhibition, usual class: inhibitors; 390,000 tested, 0.56% active; note: nearly all actives have a fitted effect of over 70% in size
Target sequence (P83916 whole entry, looked up): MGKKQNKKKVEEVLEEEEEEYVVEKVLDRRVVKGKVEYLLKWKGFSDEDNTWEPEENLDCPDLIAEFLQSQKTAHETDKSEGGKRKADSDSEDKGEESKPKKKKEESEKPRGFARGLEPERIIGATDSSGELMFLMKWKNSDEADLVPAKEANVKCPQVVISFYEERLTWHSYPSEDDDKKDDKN
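AlphaScreen: HP1-beta (50 nM) preformed 30 min with biotin-H3(1-18)K9me3 peptide (50 nM) in PBS pH 7.4, 0.01% Tween-20. Compound added for 30 min at RT, then streptavidin donor/nickel chelate acceptor beads (10 ug/mL) for 30 min.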
G9a block = qHTS Assay for Inhibitors of Histone Lysine Methyltransferase G9a; Histone-lysine N-methyltransferase EHMT2 (Homo sapiens), Q96KQ7; G9a H3K9 monomethylation, AlphaScreen, 2 h; Potency, µM (series often up to 102 µM), without a hit: top-dose activity, negative = inhibition, usual class: inhibitors; 350,000 tested, 8.8% active; AID 504332, 2011; note: % is set by controls: 0 for no effect and ±100 for the full control effect; nearly all actives have a fitted effect of over 75% in size
Target sequence (Q96KQ7 913-1193 limits assumed): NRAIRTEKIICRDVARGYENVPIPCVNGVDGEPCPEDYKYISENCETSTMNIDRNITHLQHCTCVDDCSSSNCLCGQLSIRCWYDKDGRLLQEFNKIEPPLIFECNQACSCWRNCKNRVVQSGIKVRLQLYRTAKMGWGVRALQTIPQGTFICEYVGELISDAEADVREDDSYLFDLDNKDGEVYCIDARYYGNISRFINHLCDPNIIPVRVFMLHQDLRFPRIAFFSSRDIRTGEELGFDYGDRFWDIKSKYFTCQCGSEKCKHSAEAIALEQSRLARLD
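AlphaScreen read-out: biotin-H3K9 peptide (500 nM) methylation by 20 nM enzyme with 20 uM SAM, 2 h at room temperature after 15 min compound preincubation; anti-monomethyl H3K9 antibody plus donor/acceptor beads, 10 min dark.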
PLK1 PBD inh = qHTS for Inhibitors of PLK1-PDB (polo-like kinase 1 - polo-box domain): Primary Screen; Plk1 PBD binding of FITC phosphopeptide, fluorescence polarization; Potency, µM, inactives show max response, negative = inhibition, actives largely listed as inhibitors; 360,000 tested, 2.8% active; AID 720504, 2013; note: series mostly up to about 57 µM; % is set by controls: 0 for no effect and ±100 for the full control effect; nearly all actives have a fitted effect of over 65% in size
JMJD2A Tudor = qHTS Assay for Inhibitors of JMJD2A-Tudor Domain. AID 504339, 2011. Lysine-specific demethylase 4A (Homo sapiens), O75164. 390,000 tested, 4.4% active. Potency, µM (top dose mostly 114 µM), for the others: at the highest dose activity change, negative = inhibition, hits mostly inhibitors. AlphaScreen JMJD2A-Tudor / H3K4me3 peptide binding; note: % is set by controls: 0 for no effect and ±100 for the full control effect; nearly all actives have a fitted effect of over 50% in size
Sfp inh = qHTS Assay for Inhibitors of Bacillus subtilis Sfp phosphopantetheinyl transferase (PPTase); 4'-phosphopantetheinyl transferase ffp (Bacillus subtilis), Q9F4F7; Biochemical Sfp PPTase activity, qHTS; Potency, µM, without a hit: largest response in the series, negative = inhibition, most hits filed as inhibitors; 310,000 tested, 3.5% active; AID 1490, 2009;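 note: the enzyme is Sfp with the accession as filed and its product quenches rhodamine fluorescence; 0% = enzyme reaction without inhibitor and -100% = no enzyme wells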
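With Hepes-Na pH 7.6 buffer containing 10 mM MgCl2, Sfp (15 nM) modified BHQ-2-YbbR (12.5 uM) using rhodamine-CoA (5 uM). Two reads 30 minutes apart at 525/598 nm yielded each well's rate.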
* hit, by the source's call; [ ] = remark or other dose. Sampled rows, rich in hits. Any-hit rate of the full collection: about 12%. Calls come from the whole dose curve; as a rule, active = well fitted curve in the direction sought with a large enough effect; inconclusive = small, poorly fitted or top-dose-only effect, or another doubt; inactive = no such curve, though single readings can be large; an effect the other way counts as inactive or inconclusive. Potency is the fitted concentration of half-maximal effect.

`Cc1ccc(NC(=O)N2CCN(c3cc(-c4noc(C)n4)ccc3C)CC2)c(F)c1` gave BAZ2B inh 8%, HP1b chromo inh 22%[57 µM], G9a block -2%[59 µM] and JMJD2A Tudor -28%.
Screening COc1ccc(CNC(=O)c2cnc3sc(N4CCC(C)CC4)nn3c2=O)c(OC)c1 returned BAZ2B inh 5%, HP1b chromo inh 9%, G9a block 7%[59 µM] and JMJD2A Tudor -7%.
`Cn1cnc(C(=O)N2CCN(C(=O)OC(C)(C)C)CC2)c1C(=O)N1CCN(C(=O)OC(C)(C)C)CC1` gave BAZ2B inh -13%, HP1b chromo inh 20%, G9a block 20%[2.33 µM], PLK1 PBD inh -29% and JMJD2A Tudor -31%.
Cc1c(NS(=O)(=O)c2cccc(C(=O)NCc3ccc(Cl)cc3)c2)c(=O)n(-c2ccccc2)n1C was read as BAZ2B inh 1%, HP1b chromo inh -11%, G9a block -10%[59 µM], PLK1 PBD inh inconclusive, JMJD2A Tudor -12%[57.1 µM] and Sfp inh 19%.
Screening Cc1nn(CCC(=O)NNC(=S)Nc2ccccc2)c(C)c1Br returned BAZ2B inh 8%, HP1b chromo inh 23%, G9a block 13µM*, PLK1 PBD inh -13%, JMJD2A Tudor -8% and Sfp inh 2%.
Screening OCc1ccccc1N=Cc1cccnc1 returned BAZ2B inh 0%, HP1b chromo inh 3%, G9a block 19%, PLK1 PBD inh -10%, JMJD2A Tudor -15% and Sfp inh 14%.
`Cc1sc(NC(=O)c2ccco2)nc1-c1ccc2c(c1)CC(C)N2C(=O)C1CC1` (stereo not given) gave BAZ2B inh -4%, HP1b chromo inh inconclusive, G9a block 45µM*, PLK1 PBD inh -17%, JMJD2A Tudor -26% and Sfp inh -18%.
For Cc1nnc(NC(=O)CSCc2cc(=O)c3cc(Cl)ccc3[nH]2)s1 the results were BAZ2B inh 0%, HP1b chromo inh 23%[57 µM], G9a block 4%[59 µM] and JMJD2A Tudor -12%.
For CC/C(=N\NC(=O)c1ccc(-c2ccccc2)cc1)C12CC3CC(CC(C3)C1)C2 the results were BAZ2B inh -4%, HP1b chromo inh 25%, G9a block 0%[59 µM], PLK1 PBD inh 0%, JMJD2A Tudor -29% and Sfp inh 2%.
Screening CCCCN(CCCC)C(=O)c1cc2c(=O)n3ccccc3nc2s1 returned BAZ2B inh 103%, HP1b chromo inh 175%, G9a block 72%[59 µM] and JMJD2A Tudor 100%.
COc1ccccc1Nc1c2c(nc3ccc(N)cc13)CCCC2 was read as BAZ2B inh 35µM*, HP1b chromo inh -25%, G9a block 40µM*, PLK1 PBD inh -8%, JMJD2A Tudor 40µM* and Sfp inh 1%.
CCSc1ccccc1C(=O)NCc1ccc2c(c1)OCO2 was read as BAZ2B inh 70%, HP1b chromo inh 29%, G9a block 78%[59 µM], PLK1 PBD inh -3%, JMJD2A Tudor -1% and Sfp inh -27%.
Screening Cc1[nH]n(-c2ccccc2)c(=O)c1N=Nc1ccc(F)cc1 returned BAZ2B inh 4.5µM*, HP1b chromo inh -20%, G9a block 4.5µM*, PLK1 PBD inh 1%, JMJD2A Tudor inconclusive and Sfp inh 6%.
For Cc1ccc(C(=O)Nc2sc(C)c(-c3ccccc3)c2C(N)=O)cc1[N+](=O)[O-] the results were BAZ2B inh 4%, HP1b chromo inh -44%, G9a block 40µM*, PLK1 PBD inh 19µM*, JMJD2A Tudor inconclusive and Sfp inh 45µM*.
Screening CN(C)c1ccc(/C=C/c2cc[n+](C)cc2)cc1 returned BAZ2B inh inconclusive, HP1b chromo inh -27%, G9a block 10µM*, PLK1 PBD inh 29%, JMJD2A Tudor -20% and Sfp inh 3%.
For Cc1cccc(NC(=O)COC(=O)c2nn(C)c(=O)c3ccccc23)c1C the results were HP1b chromo inh 26%, PLK1 PBD inh -2% and JMJD2A Tudor 0%.
O=C(N/C=C\c1ccccc1)NCc1ccc(Cl)cc1 was read as BAZ2B inh 2%, HP1b chromo inh 18%, G9a block inconclusive, PLK1 PBD inh -12%, JMJD2A Tudor -10% and Sfp inh 24%.
Screening Cc1ccccc1-c1nc(C#N)c(N2CCC(C)CC2)o1 returned BAZ2B inh inconclusive, HP1b chromo inh inconclusive, G9a block 35µM*, PLK1 PBD inh -3%, JMJD2A Tudor inconclusive and Sfp inh -8%.
Screening O=C(COC(=O)/C=C/c1ccccc1Cl)NCc1ccco1 returned BAZ2B inh 50µM*, HP1b chromo inh 4%, G9a block inconclusive, PLK1 PBD inh -7%, JMJD2A Tudor -28% and Sfp inh 14%.
COc1ccc(-n2c(=S)[nH]c3cc(C(=O)NCCCN4CCOCC4)ccc3c2=O)cc1OC was read as BAZ2B inh inconclusive, HP1b chromo inh 34%, G9a block 35µM*, PLK1 PBD inh -6%, JMJD2A Tudor 22µM* and Sfp inh -22%.
Screening Cn1ccnc1Sc1nc2ccccc2nc1NS(=O)(=O)c1ccccc1 returned BAZ2B inh inconclusive, HP1b chromo inh 27%, G9a block -28%[59 µM], PLK1 PBD inh inconclusive, JMJD2A Tudor -20% and Sfp inh 50µM*.
`O=C(N/N=C/C=C/c1ccccc1)c1ccccn1` gave BAZ2B inh inconclusive, HP1b chromo inh 50%, G9a block 33%[59 µM], PLK1 PBD inh -1%, JMJD2A Tudor -9% and Sfp inh -24%.
`CC12CCC(C(=O)NNc3ccccc3)(OC1=O)C2(C)C` (stereo not given) gave BAZ2B inh -19%, HP1b chromo inh 48%, G9a block 56µM*, PLK1 PBD inh 2%, JMJD2A Tudor 2% and Sfp inh 19%.
For CSc1ccc(CNC(=O)c2ccc3c(c2)N(C)C(=O)C2CCCCN32)cc1 (stereo not given) the results were BAZ2B inh -21%, HP1b chromo inh 8%[57 µM], G9a block -26%[59 µM] and JMJD2A Tudor -24%.
